# Source: the supplement of paper PMC9262897, “Low-cost anti-mycobacterial drug discovery using engineered E. coli” (Nature Communications, 2022)
# Structures can show the parent of a compound that is named as a salt. ± gives the standard deviation of the averaged measurements.
# Legend:
# Test in all cases: growth (OD600 after 10 h); higher = more growth (less inhibition)
# [1] = tested on: E. coli TESEC Alr+ wild-type control; conditions: compound 0.1 mM; raw OD600 reference: median of DMSO wells 0.241, cell-free background 0.041
# Method: (§1)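 TESEC Mtb Alr E. coli, or the Alr+ wild-type control, in 384-well plates with Prestwick library compounds at 0.1 mM and 1% DMSO, across arabinose induction levels of 1E3 to 1E7 nM. Growth is read as OD600 after 10 h at 37 °C in triplicate biological replicates.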
# E. coli TESEC Mtb Alr [2] = conditions: compound 0.1 mM
# Method: as §1
# E. coli TESEC Mtb Asd = conditions: compound 0.1 mM
# Method: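 TESEC E. coli strains in which the native enzyme is deleted and replaced by arabinose-inducible Mtb Asd, DapB, CysH or TrpD, each grown in its selective medium. Strains were screened against the Prestwick library at 0.1 mM and 1% DMSO in 384-well format at low and high arabinose induction. Growth is read as OD600 after 10 h in triplicate.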
# [3] = tested on: E. coli TESEC Alr+ wild-type control; conditions: compound 0.1 mM; raw OD600 reference: median of DMSO wells 0.49, cell-free background 0.052
# Method: (§2)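 TESEC Mtb Alr E. coli (ΔaraC ΔtolC ΔentC Δalr ΔdadX, arabinose-inducible Mtb Alr) or the Alr+ wild-type control strain, grown in defined M9-fructose medium without D-alanine in 96-well plates with Prestwick library compounds at 0.1 mM and 1% DMSO. Low Alr induction is 0.1 µM arabinose and high induction is 10 mM arabinose.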
# E. coli TESEC Mtb Alr [4] = conditions: compound 0.1 mM; remark: listed apart in the source
# Method: as §2
# [5] = arabinose 1000 nM, raw OD600 reference: median of DMSO wells 0.294, cell-free background 0.041
# [6] = arabinose 10000 nM, raw OD600 reference: median of DMSO wells 0.264, cell-free background 0.041
# [7] = arabinose 100000 nM, raw OD600 reference: median of DMSO wells 0.201, cell-free background 0.041
# [8] = arabinose 1000000 nM, raw OD600 reference: median of DMSO wells 0.193, cell-free background 0.041
# [9] = arabinose 10000000 nM, raw OD600 reference: median of DMSO wells 0.146, cell-free background 0.041
# [10] = arabinose induction (level): High, raw OD600 reference: median of DMSO wells 0.331, cell-free background 0.041
# [11] = arabinose induction (level): Low, raw OD600 reference: median of DMSO wells 0.417, cell-free background 0.041
# [12] = arabinose 100 nM, raw OD600 reference: median of DMSO wells 0.413, cell-free background 0.052
# [13] = arabinose 10000000 nM, raw OD600 reference: median of DMSO wells […], cell-free background 0.052
Structure (SMILES),growth [1],growth (E. coli TESEC Mtb Alr [2]; [5]),growth (E. coli TESEC Mtb Alr [2]; [6]),growth (E. coli TESEC Mtb Alr [2]; [7]),growth (E. coli TESEC Mtb Alr [2]; [8]),growth (E. coli TESEC Mtb Alr [2]; [9]),growth (E. coli TESEC Mtb Asd; [10]),growth (E. coli TESEC Mtb Asd; [11]),growth [3],growth (E. coli TESEC Mtb Alr [4]; [12]),growth (E. coli TESEC Mtb Alr [4]; [13])
CC1(C)S[C@@H]2[C@H](NC(=O)[C@H](NC(=O)N3CCNC3=O)c3ccccc3)C(=O)N2[C@H]1C(=O)O [Azlocillin sodium salt],0.238 ± 0.0043,0.312 ± 0.008,0.276 ± 0.0051,0.177 ± 0.0081,0.195 ± 0.013,0.152 ± 0.015,0.31 ± 0.035,0.442 ± 0.025,0.631 ± 0.06,0.403 ± 0.017,0.361 ± 0.013
OC(CCN1CCCC1)(c1ccccc1)C1CCCCC1 (stereo not drawn) [Procyclidine hydrochloride],0.206 ± 0.018,0.297 ± 0.018,0.266 ± 0.0065,0.194 ± 0.011,0.163 ± 0.0092,0.148 ± 0.0059,0.314 ± 0.14,0.473 ± 0.055,0.573 ± 0.041,0.412 ± 0.009,0.317 ± 0.0092
CC1(C)O[C@@H]2C[C@H]3[C@@H]4CCC5=CC(=O)C=C[C@]5(C)[C@H]4[C@@H](O)C[C@]3(C)[C@]2(C(=O)CO)O1 [Desonide],0.185 ± 0.0048,0.252 ± 0.0091,0.254 ± 0.011,0.172 ± 0.014,0.15 ± 0.005,0.144 ± 0.0029,0.208 ± 0.0068,0.378 ± 0.065,0.496 ± 0.062,0.414 ± 0.011,0.302 ± 0.019
CC(=O)O[C@]1(C(C)=O)CC[C@H]2[C@@H]3C=C(Cl)C4=CC(=O)CC[C@]4(C)[C@H]3CC[C@@]21C [Chlormadinone acetate],0.15 ± 0.0069,0.156 ± 0.0078,0.0802 ± 0.014,0.148 ± 0.0022,0.0653 ± 0.0047,0.11 ± 0.0088,0.12 ± 0.0098,0.0867 ± 0.0071,0.442 ± 0.0057,0.3733 ± 0.0037,0.203 ± 0.03
CC(C)(C)CC(C)(C)c1ccc(OCCOCC[N+](C)(C)Cc2ccccc2)cc1 [Benzethonium chloride],0.0416 ± 0.00072,0.0415 ± 0.0011,0.0413 ± 0.0002,0.0425 ± 0.0011,0.04103 ± 0.00021,0.0418 ± 0.00044,0.0499 ± 0.00098,0.0496 ± 0.0017,0.04753 ± 0.00035,0.0552 ± 0.0016,0.0504 ± 0.00059
NC(=O)c1ncn([C@@H]2O[C@H](CO)[C@@H](O)[C@H]2O)n1 [Ribavirin],0.17 ± 0.02,0.0986 ± 0.0022,0.0798 ± 0.0011,0.117 ± 0.0028,0.0816 ± 0.0003,0.106 ± 0.0017,0.404 ± 0.036,0.426 ± 0.071,0.54 ± 0.043,0.415 ± 0.046,0.24 ± 0.021
O=C1OCCN1/N=C/c1ccc([N+](=O)[O-])o1 [Furazolidone],0.0406 ± 0.0001,0.041 ± 0.00078,0.04053 ± 0.00021,0.0418 ± 0.00065,0.03987 ± 0.00012,0.0412 ± 0.0008,0.056 ± 0.0037,0.0561 ± 0.0034,0.05247 ± 0.00031,0.0572 ± 0.0027,0.05093 ± 0.00032
C[C@H](CCC(=O)O)[C@H]1CC[C@H]2[C@@H]3[C@H](O)C[C@@H]4C[C@H](O)CC[C@]4(C)[C@H]3CC[C@]12C [Chenodiol],0.247 ± 0.0086,0.263 ± 0.0097,0.221 ± 0.0073,0.278 ± 0.021,0.146 ± 0.0057,0.143 ± 0.0086,0.216 ± 0.071,0.289 ± 0.049,0.439 ± 0.059,0.392 ± 0.0058,0.209 ± 0.02
NS(=O)(=O)c1cc2c(cc1Cl)N=C(CSCc1ccccc1)NS2(=O)=O [Benzthiazide],0.241 ± 0.008,0.292 ± 0.023,0.254 ± 0.0055,0.171 ± 0.017,0.169 ± 0.0062,0.132 ± 0.0022,0.286 ± 0.026,0.487 ± 0.025,0.606 ± 0.051,0.405 ± 0.0095,0.3136 ± 0.0011
O=C(NCC1CCCCN1)c1cc(OCC(F)(F)F)ccc1OCC(F)(F)F (stereo not drawn) [Flecainide acetate],0.2202 ± 0.00045,0.2999 ± 0.00055,0.276 ± 0.0049,0.188 ± 0.0093,0.168 ± 0.0038,0.143 ± 0.0024,0.263 ± 0.026,0.42 ± 0.091,0.495 ± 0.081,0.412 ± 0.011,0.356 ± 0.018
Cn1c([N+](=O)[O-])cnc1COC(N)=O [Ronidazole],0.226 ± 0.0055,0.296 ± 0.007,0.27 ± 0.0076,0.161 ± 0.0087,0.149 ± 0.0036,0.164 ± 0.0025,0.241 ± 0.036,0.338 ± 0.016,0.458 ± 0.0079,0.4333 ± 0.0022,0.285 ± 0.011
O=C1c2c(O)ccc(O)c2C(=O)c2c(NCCNCCO)ccc(NCCNCCO)c21 [Mitoxantrone dihydrochloride],0.355 ± 0.0023,0.3551 ± 0.0031,0.3438 ± 0.0024,0.3501 ± 0.0014,0.3506 ± 0.001,0.3496 ± 0.0028,0.36 ± 0.0066,0.3445 ± 0.0031,0.259 ± 0.051,0.231 ± 0.0097,0.292 ± 0.025
C[C@]1(Cn2ccnn2)[C@H](C(=O)O)N2C(=O)C[C@H]2S1(=O)=O [Tazobactam],0.249 ± 0.011,0.0404 ± 0.0022,0.0384 ± 0.0001,0.045 ± 0.0019,0.18 ± 0.015,0.074 ± 0.0014,0.405 ± 0.031,0.424 ± 0.022,0.0454 ± 0.00051,0.245 ± 0.17,0.0826 ± 0.0045
NC[C@@H]1O[C@@H](O[C@H]2[C@H](O)[C@@H](O[C@H]3O[C@H](CO)[C@@H](O)[C@H](N)[C@H]3O)[C@H](N)C[C@@H]2N)[C@@H](O)[C@H](O)[C@H]1O [Kanamycin A sulfate],0.247 ± 0.0031,0.302 ± 0.013,0.263 ± 0.0086,0.228 ± 0.016,0.1781 ± 0.0015,0.164 ± 0.0095,0.245 ± 0.044,0.404 ± 0.073,0.495 ± 0.032,0.403 ± 0.008,0.353 ± 0.014
Nc1nc2[nH]cc(CCc3ccc(C(=O)N[C@@H](CCC(=O)O)C(=O)O)cc3)c2c(=O)[nH]1 [Pemetrexed disodium],0.258 ± 0.0062,0.303 ± 0.017,0.274 ± 0.019,0.218 ± 0.029,0.184 ± 0.0046,0.156 ± 0.0069,0.281 ± 0.0067,0.405 ± 0.063,0.56 ± 0.081,0.416 ± 0.013,0.32 ± 0.012
CCC1=C(C)CN(C(=O)NCCc2ccc(S(=O)(=O)NC(=O)N[C@H]3CC[C@H](C)CC3)cc2)C1=O [Glimepiride],0.247 ± 0.0069,0.299 ± 0.011,0.239 ± 0.0027,0.161 ± 0.0087,0.182 ± 0.004,0.155 ± 0.0053,0.338 ± 0.064,0.439 ± 0.052,0.434 ± 0.034,0.411 ± 0.0056,0.193 ± 0.014
Nc1nc(=O)c2nc(CNc3ccc(C(=O)N[C@@H](CCC(=O)O)C(=O)O)cc3)cnc2[nH]1 [Folic acid],0.25 ± 0.0064,0.306 ± 0.0062,0.239 ± 0.0047,0.244 ± 0.028,0.149 ± 0.0059,0.1653 ± 0.0014,0.219 ± 0.037,0.318 ± 0.021,0.446 ± 0.02,0.407 ± 0.011,0.34 ± 0.02
NS(=O)(=O)c1cc2c(cc1Cl)NC(C(Cl)Cl)NS2(=O)=O (stereo not drawn) [Trichlormethiazide],0.243 ± 0.0058,0.296 ± 0.021,0.278 ± 0.0046,0.2 ± 0.013,0.195 ± 0.015,0.139 ± 0.0024,0.331 ± 0.037,0.448 ± 0.033,0.631 ± 0.095,0.408 ± 0.0097,0.357 ± 0.01
